# Assay outcomes (PubChem)
# Tg IFNy HTS = blocks Toxoplasma gondii growth in the presence of IFN-gamma | Toxoplasma gondii growth in IFN-gamma-treated host cells; hits give low values | activity change, negative = inhibition, % (test concentration not listed) | 69,000 compounds, 3.8% hits; in the data active means activity change below about -70%, passing the limit was not always enough;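 further: host cells are HeLa cells infected with Toxoplasma gondii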
# Numbers stand for hits; - = inactive. The sample as a whole holds a higher share of hits than the screen did.
SMILES,Tg IFNy HTS
NC1=NCN([C@H]2C[C@@H](O)[C@@H](CO)O2)C(=O)N1,-
CCCc1c(C(=O)OCC)cnn1-c1ncc(C(=O)OC)c(C(F)(F)F)n1,-
Cc1nc(-c2ccc(F)cc2)sc1CCNC(=O)c1ccccc1,-
CC(C)(N)C(=O)N1CCCC(c2cc(Nc3cccc(F)c3)nc(-c3cccnc3)n2)C1 (centres undefined),-82.1
COc1ccc(C(=O)N2CCC3(CC2)Nc2ccccc2-n2cccc23)cc1,-
CCC1c2cccn2CCN1C(=O)c1cccc(NCc2cccnc2)c1C (centres undefined),-
Cc1ccccc1-c1ncc(CN(C)Cc2cccc3ncccc23)cn1,-88.6
Cc1nc(N)nc(Cl)c1Cc1ccccc1Cl,-
Clc1ccc(CSc2n[nH]c(-c3ccccn3)n2)cc1,-
Cc1ccc(C2(O)CCN(c3cc(C(=O)O)c4ccccc4n3)CC2)nc1,-
O=S(=O)(NCc1ccccc1)N1CCC(OCc2cccnc2)CC1,-
O=C(Cn1ncc2c(N3CCCCCC3)ncnc21)NCc1ccc(F)c(Cl)c1,-
OC(CNCCNc1ncccc1C(F)(F)F)Cn1ccc2ccccc21 (centres undefined),-82
CCCS(=O)(=O)N1CC[C@@H]2C(=O)N(c3ccsc3)CCO[C@@H]2C1,-
COc1ccc(CNC(=O)c2nc(Nc3ccccc3)c3ccccc3n2)c(OC)c1,-
CCOc1ccc(-c2nc(Cn3nnc(C(=O)Nc4cc(C)cc(C)c4)c3C)c(C)o2)cc1,-
CCN1C[C@@H](COC)[C@@]2(CCN(C(=O)CC3Cc4ccccc4C3)C2)C1,-
COc1ccc(NS(=O)(=O)c2ccc(NC(=O)c3cc4ccccc4o3)cc2)cc1,-71
c1ccc(CCNc2nc(-c3nnc(-c4ccccc4)o3)nc3ccccc23)cc1,-
CCCCN(CCCC)CCNC(=O)C1=C(C)C(=O)OC12CCN(CC)CC2,-
CSc1cccc(NC(=O)N2CCC3(CC2)Nc2ccccc2-n2cccc23)c1,-
CCOC(=O)C(=O)Nc1ccc(-c2nc(-c3cc(C)ccc3C)co2)cc1,-
CCN1C(=O)N(Cc2cccc(OC)c2)C(=O)C12CCN(Cc1nc3ccccc3nc1C)CC2,-
CCOCc1nn(CC2CC2)c2c1CN(Cc1cccs1)CC2,-
COC(=O)c1c(NCc2cc(F)cc(F)c2)c2cccc(Cl)c2[nH]c1=O,-98.1
SMILES,Tg IFNy HTS
Clc1ccccc1CSc1nc2ccccc2[nH]1,-
CC(C)(COC(=O)Nc1ccc(Cl)cc1)n1cccc1,-
Cc1onc(-c2c(Cl)cccc2Cl)c1C(=O)NC(=S)Nc1ccccc1,-72.6
Cc1ccc(C(=O)N2CCC(N(C)C)CC2C(=O)O)cc1F (centres undefined),-
Cc1ccc(S(=O)(=O)NCCc2sc(-c3cccc(F)c3)nc2C)cc1,-
COc1ccc(S(=O)(=O)N2CCC(c3nc(-c4ccccn4)cc(=O)[nH]3)C2)cc1C (centres undefined),-
CC[C@H](C)[C@@H]([C@@H](CC(=O)N1CCC[C@H]1[C@H](OC)[C@@H](C)C(=O)N[C@@H](Cc1ccccc1)c1nccs1)OC)N(C)C(=O)[C@@H](NC(=O)[C@H](C(C)C)N(C)C)C(C)C,-84
CCc1nnc(SCC(=O)Nc2ccc(N3CCN(S(C)(=O)=O)CC3)cc2)o1,-
CC(NC(=O)Cc1ccccn1)c1cnn(-c2ccccc2F)c1 (centres undefined),-
Cc1ccccc1NC(=O)c1nnn(Cc2nc(-c3ccccc3)oc2C)c1C,-
Clc1cccc(CSc2nc(NCCc3ccccc3)c3ccccc3n2)c1,-
CC(C)c1ccc(NC(=O)CSc2nccc(-c3csc(-c4ccccc4)n3)n2)cc1,-
O=C(Cn1nnc(-c2ccccc2NC(=O)c2ccccc2)n1)NC1CCCCC1,-
Cc1[nH]n(C(N)=S)c(=O)c1N=Nc1cc(-c2ccc(Br)cc2)[nH]n1,-
COCC1(C(=O)Nc2ccccc2SCc2ccccc2F)CCC1,-
COc1ccc(CNC(=O)c2nnn(Cc3nc(-c4ccc(C)cc4)oc3C)c2C)cc1OC,-87
CC1=NS(=O)(=O)NC(C)=C1CCC(=O)O,-
CC(C)C(NC(=O)c1cccc(-n2cnnc2)c1)c1cccs1 (centres undefined),-
O=C(c1ccco1)N1CCc2c([nH]c3ccccc23)C1c1cccnc1 (centres undefined),-
COc1cccc(Cc2nnc(-c3ccc4nsnc4c3)o2)c1,-
Cc1ccc(CN2CCCN(C)C3(CCN(C)CC3)C2)c(Cl)c1Cl,-
CCc1nc(OCC(=O)Nc2ccccc2F)c2ccccc2n1,-
O=C(COc1ccc(Cl)cc1)NCc1ccccc1,-
O=C(Nc1ccc(Cl)cc1)c1nc(Nc2ccccc2)c2ccccc2n1,-
Cc1ccc(Nc2nc(C(=O)Nc3cccc(C)c3C)nc3ccccc23)cc1,-
SMILES,Tg IFNy HTS
CCc1ccc(NC(=O)N2CCC3(CC2)Nc2ccccc2-n2cccc23)cc1,-
CC1(C(=O)NCc2ccc(F)cc2F)CCN(C(=O)c2ccccc2)CC1,-
CC(C)N1CCOC2(CCN(C(=O)c3ccsc3)CC2)c2ccccc21,-
COc1ccc(C)cc1NC(=O)C(=O)NCCc1csc(-c2ccc(Cl)cc2)n1,-
Cc1ccc(-c2nnc(-c3nc(NCc4ccccn4)c4ccccc4n3)o2)cc1,-94
CCC(=O)N(Cc1ccc(C)cc1)Cc1cc2cccc(C)c2n2nnnc12,-
Cc1cc(C)n(Cc2nc(-c3ccc(NC(=O)c4ccc(N(C)C)cc4)cc3)oc2C)n1,-
CCN1CC(NC(=O)c2ccc(-c3nnn(C)n3)cc2)CC1=O (centres undefined),-
Cc1cc(C)n(Cc2nc(-c3ccc(NC(=O)c4ccccc4F)cc3)oc2C)n1,-
O=C(O)CNS(=O)(=O)c1ccc(-c2ccccc2)cc1,-
CCOc1ccccc1-c1nc(Cn2nnc(C(=O)Nc3ccc(OC)cc3OC)c2C)c(C)o1,-
CSc1nc(C)c(CC(=O)NCCn2ccc(C)n2)c(=O)[nH]1,-
Cc1ccsc1CCNC(=O)C1(Oc2cccnc2C)CCNCC1,-
COc1cc2c(cc1OC)C(Nc1ccc(I)cc1)=NC1(CCCC1)C2,-98.3
O=C(CC1=CCNCC1)N1CCC(c2n[nH]c(=O)n2-c2ccccc2)CC1,-73.3
CCc1ccc(C(=O)Nc2ccc(-c3nc(Cn4nc(C)cc4C)c(C)o3)cc2)cc1,-
COCCO[C@@H]1CCN(c2cc(OC)ncn2)[C@H]1Cc1cnn(C)c1,-
O=C(Nc1ccn(Cc2ccc(Cl)cc2Cl)n1)c1ccc(F)cc1,-96.6
Fc1ccc(-c2nnc(-c3nc(NC4CCCCC4)c4ccccc4n3)o2)cc1,-104
Fc1ccc(CSc2nc(Nc3ccc(F)c(F)c3)c3ccccc3n2)cc1,-80
O=C(NC1CC(=O)N(CCCc2ccccc2)C1)c1cccc2nccnc12 (centres undefined),-
CC12C(=O)OC(=O)C1(C)C1CCC2O1 (centres undefined),-86
CC(=O)Nc1ccc(-c2cn(Cc3ccc(Cl)cc3)nn2)cc1,-
COCC(=O)N1CCC2(CCN2Cc2csc(C)n2)C1 (centres undefined),-
Cc1cc(-c2cc(O)ccc2Cl)cc2nnc(Nc3ccc(OCCN4CCCC4)cc3)nc12,-91
SMILES,Tg IFNy HTS
Cc1ccc(-c2cc(C(F)(F)F)nn2-c2ccc(S(N)(=O)=O)cc2)cc1,-
Cc1nc(CCNC(=O)C2CCN(C(=O)c3ccc(Br)o3)CC2)cs1,-
COCC1(C(=O)N(C)Cc2cc(-c3cccs3)n[nH]2)CCC1,-
O=C(Nc1cccc2ccccc12)OC1CCS(=O)(=O)C1 (centres undefined),-
O=C1Cc2c([nH]c3ccc([N+](=O)[O-])cc23)-c2ccccc2N1,-73.6
CC(=O)N1CC[C@H](Oc2cccnc2)[C@@H](Cc2ccccc2)C1,-
